Results reported in PubChem BioAssay.
Values joined by “and” are separate entries in the source; they are usually repeats but may differ in a detail not shown here. Equal values may be shown once. Active and inactive are the calls of the source.

Experiments:
Albumin (Bos taurus) = Albumin (Bos taurus) (UniProt P02769); assay: compounds binding labelled BSA control protein – biochemical, small-molecule microarray, Alexa647 label, 635/667 nm fluorescence, artefact control for SMM control protein annotation, profiling panel (AID 1118); settings: BSA-A647 binding, fluorescence 635 nm, higher = more signal;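 note: score merges 667 nm emission intensity and signal-to-noise per printed compound spot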
[1] = probe aXIP binding to arrayed compounds – biochemical, NeuroSMM set, 635/667 nm fluorescence, primary screen (AID 1119); settings: small-molecule microarray, higher = more signal, called active from +8 up or from −8 down;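 note: probe is the protein aXip251-270 applied at 1 µg/mL to compound-printed slides; binding of probe to printed compounds measured as 667 nm fluorescence plus signal to noise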
[2] = probe aNOTCH3 binding on compound microarray – biochemical, small-molecule microarray, 635/667 nm fluorescence, primary screen (AID 1120); settings: higher = more signal;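 note: probe is a biotin-tagged antibody raised against NOTCH3 rather than NOTCH3 protein; score merges spot fluorescence near 667 nm with spot signal to noise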
[3] = probe aNOTCH2 binding on compound microarray – biochemical, small-molecule microarray, 635/667 nm fluorescence, primary screen (AID 1121); settings: higher = more signal;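 note: score merges feature fluorescence read at 667 nm with its signal to noise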
[4] = target: Carbonic anhydrase 2 (Homo sapiens) (UniProt P00918); assay: compounds binding carbonic anhydrase 2 – biochemical, small-molecule microarray, Alexa647-labelled CAII, profiling panel (AID 1122); settings: CAII-A647 binding fluorescence, higher = more signal
[5] = COS7 lysate on small-molecule microarray, probe aHis, 635 nm (AID 1123); settings: COS7 cell lysate, fluorescence, higher = more signal;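 note: z-score combines 667nm fluorescence intensity with signal-to-noise per printed compound spot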
[6] = probe aLAP1 signal on lysate-treated microarray – cell lysate, small-molecule microarray, COS7 lysate, primary screen (AID 1124); settings: probe aLAP1, fluorescence, higher = more signal;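 note: lysate comes from COS7 cells expressing LAP1 and is applied at 0.3 µg/mL; score merges spot fluorescence near 667 nm with signal-to-noise over triplicate slides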
Sam68 (KHDRBS1) = assay: compounds binding KHDRBS1 protein – biochemical, small-molecule microarray, 635 nm fluorescence, primary screen (AID 1125); settings: higher = more signal;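 note: score merges 667 nm channel intensity with signal to noise over triplicate slides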
[7] = system: Chordin-like protein 2 (CHRDL2); assay: compounds binding chordin-like 2 – biochemical, small-molecule microarray, 635 nm fluorescence, primary screen (AID 1126); settings: fluorescence 635 nm, higher = more signal;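 note: printed compound slides probed with Chrdl2 protein at 4 µg/mL for 1 h at 4 C; score merges 667 nm emission intensity with signal to noise over three replicate slides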
[8] = target: Concanavalin-A (Canavalia ensiformis) (UniProt P02866); assay: compounds binding concanavalin A lectin – biochemical, small-molecule microarray, Alexa647 label, 635 nm, artefact control for SMM control protein annotation, primary screen (AID 1127); settings: ConA-A647 binding fluorescence, higher = more signal;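 note: z combines 667 nm emission intensity with signal-to-noise across three replicate slides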
Sequence of Concanavalin-A (Canavalia ensiformis) (P02866 whole entry, looked up): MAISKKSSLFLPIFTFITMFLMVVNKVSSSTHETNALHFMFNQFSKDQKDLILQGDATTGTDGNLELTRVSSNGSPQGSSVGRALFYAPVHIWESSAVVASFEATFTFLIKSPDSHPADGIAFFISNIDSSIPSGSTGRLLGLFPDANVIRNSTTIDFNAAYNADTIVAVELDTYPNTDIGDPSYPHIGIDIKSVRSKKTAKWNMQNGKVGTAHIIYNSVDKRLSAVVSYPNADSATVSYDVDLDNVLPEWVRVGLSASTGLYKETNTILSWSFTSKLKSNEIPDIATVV

Sequence of Albumin (Bos taurus) (P02769 whole entry, looked up): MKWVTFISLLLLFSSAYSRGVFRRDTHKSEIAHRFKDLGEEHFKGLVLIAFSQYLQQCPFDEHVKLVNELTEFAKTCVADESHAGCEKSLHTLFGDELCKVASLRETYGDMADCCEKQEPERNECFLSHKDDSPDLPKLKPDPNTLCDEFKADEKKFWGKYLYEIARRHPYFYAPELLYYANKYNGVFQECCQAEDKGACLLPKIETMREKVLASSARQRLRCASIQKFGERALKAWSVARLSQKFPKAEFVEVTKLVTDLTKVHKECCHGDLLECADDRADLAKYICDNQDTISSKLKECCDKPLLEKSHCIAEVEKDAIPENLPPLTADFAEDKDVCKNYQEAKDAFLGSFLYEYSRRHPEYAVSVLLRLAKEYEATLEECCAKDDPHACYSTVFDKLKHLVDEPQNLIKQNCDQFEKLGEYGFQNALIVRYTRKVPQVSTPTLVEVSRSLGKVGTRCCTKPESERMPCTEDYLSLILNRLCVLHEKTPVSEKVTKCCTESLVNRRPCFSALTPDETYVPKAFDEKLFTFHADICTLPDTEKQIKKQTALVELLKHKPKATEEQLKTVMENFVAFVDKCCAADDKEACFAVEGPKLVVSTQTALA

| SMILES | composite z-score (Albumin (Bos taurus)) | composite Z-score [1] | composite z-score [2] | composite z-score [3] | composite z-score [4] | composite z-score [5] | composite z-score [6] | composite z-score (Sam68 (KHDRBS1)) | composite z-score [7] | composite z-score [8] |
| --- | --- | --- | --- | --- | --- | --- | --- | --- | --- | --- |
| C[N+](C)(C)CCCCCCNC(=O)[C@H]1C[C@H]2C(=O)N[C@@H](CCCC[N+](C)(C)C)C(=O)N2[C@H]1c1cccc(OCCO)c1 | -0.239 and -0.101 | 0.891 (inactive) and -0.166 (inactive) | -0.0647 and 0.203 | -0.148 and 0.046 | 0.655 and 0.419 | 0.897 and 0.214 | 0.479 and 0.285 | 0.861 and 0.669 | 1.22 and 1.04 | 0.606 and 0.352 |
| C=CCN(C(=O)C(c1cccs1)N(C(=O)/C=C\C(=O)O)c1c(Cl)cccc1CO)c1ccc(OC)cc1 (stereo not given) | -0.464 and -0.473 | -0.244 (inactive) and 0.222 (inactive) | -0.374 and -0.246 | -0.179 and -0.127 | 0.819 and 0.837 | 1.8 and 0.329 | 0.78 and 0.281 | -0.818 and -0.2 | -4.02 and -0.896 | -0.772 and -1.14 |
| CCCC[C@@H]1CN2[C@@H](CC[C@@H](C)[C@@H]2c2ccc(Br)cc2)C(=O)O1 | 0.604 and 0.712 | 0.548 (inactive) and 0.14 (inactive) | 0.0293 and -0.0219 | -0.104 and -0.164 | 0.284 and 0.282 | 1.22 and 0.595 | -0.0028 and 0.498 | 1.1 and 0.929 | 0.306 and 0.0739 | 0.402 and 0.987 |
| CCOC(=O)[C@@H]1CC=C2CC1C(=O)N1CCC[C@@H]1[C@H]2O[Si](C)(C)C(C)(C)C (stereo not given in full) | -0.657 and -0.964 | 0.047 (inactive) and -0.365 (inactive) | -0.227 and -0.352 | -0.147 and -0.202 | -0.33 and -0.492 | -0.273 and -0.211 | -0.687 and -0.442 | -1.04 and -1.8 | -0.486 and -0.0717 | -2.59 and -3.25 |
| COC(=O)C1=C(C)N(Cc2ccccc2)[C@]23O[C@](C(=O)OC)(C(=O)N2[C@@H]1c1ccccc1)[C@@H](C(=O)OC)[C@H]3C(=O)OC | 0.0583 and -0.396 | -0.179 (inactive) and -0.813 (inactive) | -0.0947 and -0.0892 | -0.165 and -0.106 | 0.266 and -0.244 | 0.189 and -0.172 | -0.429 and -0.258 | -0.192 and 0.227 | -0.34 and 0.406 | -1.07 and 0.249 |
| COC(=O)C1=C(C)N(Cc2ccccc2)C2=C3C(=O)CCC[C@@H]3[C@@](O)(C(=O)OC)C(=O)N2[C@@H]1c1ccccc1 | 0.0476 and 0.354 | -0.0521 (inactive) and -0.191 (inactive) | -0.0077 and 0.178 | -0.125 and -0.114 | 0.362 and 0.0465 | 0.0949 and 0.111 | -0.0012 and 0.0654 | 0.368 and -0.0561 | 0.674 and 0.24 | 0.596 and -0.917 |
| C[C@@H]1CC[C@H]2C(=O)O[C@H](CN=[N+]=[N-])CN2[C@H]1c1ccc(Br)cc1 | -0.507 and 0.491 | 0.142 (inactive) and 0.753 (inactive) | -0.125 and -0.197 | -0.245 and -0.0569 | -0.188 and -0.223 | -0.0295 and -0.382 | 0.268 and -0.329 | -0.167 and 0.113 | 0.735 and 0.382 | -0.726 and 0.0516 |
| C=CCN(CCCCC)C(=O)C1N(C(C)(C)CO)C(=O)C2C(C(=O)O)C3C=CC21O3 (stereo not given) | -0.544 and -0.85 | 0.159 (inactive) and -0.421 (inactive) | -0.484 and -0.372 | -0.112 and -0.0984 | 0.196 and 0.327 | -1.14 and -0.703 | -0.385 and 0.137 | -1.11 and -1.2 | -1.84 and -2.83 | -1.83 and -1.31 |
| C=CCN(Cc1ccccc1)C(=O)C1N(C(C)(C)CO)C(=O)C2C(C(=O)O)C3C=CC21O3 (stereo not given) | -1.24 and -0.826 | -0.498 (inactive) and -0.61 (inactive) | -0.358 and -0.475 | -0.126 and -0.0956 | 0.47 and 0.296 | -0.0142 and -0.798 | -0.587 and -0.987 | -1.6 and -1.66 | -2.74 and -1.88 | -2.4 and -2.33 |
| C=CCN(Cc1ccccc1)C(=O)C1N(CCCCCCO)C(=O)C2C(C(=O)O)C3C=CC21O3 (stereo not given) | -0.198 and 0.768 | -0.461 (inactive) and -0.2 (inactive) | -0.541 and -0.445 | -0.14 and -0.154 | 0.812 and 0.904 | -0.376 and -0.155 | -0.694 and -0.332 | -0.442 and -1.97 | -3.18 and -2.25 | -0.588 and -2.21 |
| CCOC(=O)[C@H](Cc1ccccc1)NC(=O)CCC1CC(OC(=O)NCc2cccc3ccccc23)CC2(CCCC(COC(=O)NCCCN3CCCC3=O)O2)O1 (stereo not given in full) | -0.395 | -0.365 (inactive) | 0.0203 | -0.101 | 0.165 | 1.14 | -0.223 | 1.12 | 0.5 | 1.08 |
| C=CCN(C(=O)C1N(c2c(Cl)cccc2CO)C(=O)C2C(C(=O)O)C3C=CC21O3)c1ccc(OC)cc1 (stereo not given) | 0.14 and -0.586 | -0.172 (inactive) and -0.621 (inactive) | -0.786 and -0.515 | -0.46 and -0.162 | 0.376 and -0.184 | 0.016 and -0.849 | 0.137 and -0.803 | -0.608 and -1.33 | -0.702 and -2.38 | -0.494 and -1.23 |
| C=CCN(C(=O)C1N(CCCCCCO)C(=O)C2C(C(=O)O)C3C=CC21O3)C(C)(C)C (stereo not given) | -0.171 and -1.11 | 0.148 (inactive) and -0.707 (inactive) | -0.695 and -0.55 | -0.217 and -0.192 | 0.987 and 0.958 | -0.712 and 0.0575 | -0.729 and -0.646 | -1.73 and -0.275 | -4.11 and -4.07 | -0.974 and -2.94 |
| CC(CO)N1C(=O)[C@@H]2C3C(=O)OCCC=C[C@H]3OC23C=CCN(Cn2nnc4ccccc42)C(=O)[C@@H]13 (stereo not given in full) | -0.169 and 0.923 | 0.318 (inactive) and 0.418 (inactive) | -0.374 and -0.15 | -0.14 and -0.0191 | 0.939 and 0.856 | 0.342 and -0.478 | 0.102 and 0.397 | -0.821 and -0.291 | -2.19 and 0.0479 | -0.221 and -0.0699 |
| C=CCN(C(=O)C1N(C(C)(C)CO)C(=O)C2C(C(=O)O)C3C=CC21O3)C(C)(C)C (stereo not given) | -0.768 and -1.3 | -0.057 (inactive) and -0.12 (inactive) | -0.664 and -0.47 | -0.154 and -0.208 | 0.856 and 0.799 | -1.2 and 0.643 | -0.393 and 1.52 | -0.967 and -0.65 | -3.3 and -1.67 | -0.855 and -1.83 |
| COC(=O)[C@H](C)NC(=O)CCC1CC(OC(=O)NCCc2ccc(F)cc2)CC2(CCCC(COC(=O)NCCCN3CCCC3=O)O2)O1 (stereo not given in full) | 0.171 | 2.06 (inactive) | 0.0159 | 0.666 | 0.194 | 0.275 | 0.0736 | 1.3 | 0.407 | 1.07 |
